RECQ1 inh-1 – qHTS Assay for Inhibitors of RecQ-Like Dna Helicase 1 (RECQ1); ATP-dependent DNA helicase Q1 (Homo sapiens), P46063; RECQ1 DNA unwinding, red fluorescence kinetic read; Potency, µM (series often up to 57.3 µM), without a hit: at the highest dose activity, negative = inhibition, usual class: inhibitors; actives 0.54% (n = 240,000); AID 2549, 2010;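 note: plate controls were vehicle for no effect and no enzyme for full effect; nearly all actives have a fitted effect of over 30% in size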
Target sequence (P46063 whole entry, looked up): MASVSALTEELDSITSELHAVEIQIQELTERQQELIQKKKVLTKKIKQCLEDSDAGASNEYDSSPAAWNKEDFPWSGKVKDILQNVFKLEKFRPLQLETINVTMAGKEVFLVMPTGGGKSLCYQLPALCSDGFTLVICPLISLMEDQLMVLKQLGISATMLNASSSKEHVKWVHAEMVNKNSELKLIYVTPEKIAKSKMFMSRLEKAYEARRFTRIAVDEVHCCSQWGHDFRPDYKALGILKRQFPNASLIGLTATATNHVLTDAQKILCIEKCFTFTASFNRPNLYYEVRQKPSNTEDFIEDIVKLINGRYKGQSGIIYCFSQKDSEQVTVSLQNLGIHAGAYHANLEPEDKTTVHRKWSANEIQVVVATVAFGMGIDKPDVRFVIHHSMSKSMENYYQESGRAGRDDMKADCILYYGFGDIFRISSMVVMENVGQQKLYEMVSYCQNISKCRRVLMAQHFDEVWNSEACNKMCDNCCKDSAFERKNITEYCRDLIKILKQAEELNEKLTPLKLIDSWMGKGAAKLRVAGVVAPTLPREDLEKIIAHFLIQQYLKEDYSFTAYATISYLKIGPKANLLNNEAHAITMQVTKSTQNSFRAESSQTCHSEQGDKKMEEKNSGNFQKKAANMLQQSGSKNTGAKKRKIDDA
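50 nM RECQ1T1 preincubated 15 min with compound in Tris pH 8.0 buffer with MgCl2, DTT, Tween-20 and 2.5 ug/ml poly(dI-dC); started with 200 nM TAMRA/BHQ-2 forked duplex and 2 mM ATP. Unwinding read as fluorescence (525/598 nm), two reads 2 h apart.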
KDM4E inh – qHTS Assay for Inhibitors of Human Jumonji Domain Containing 2E (JMJD2E) | Lysine-specific demethylase 4E (Homo sapiens), B2RXH2 | JMJD2E catalytic domain, FDH-coupled NADH fluorescence (FDH is formaldehyde dehydrogenase) | Potency, µM (doses to about 57.1 µM), inactives show top-dose activity change, negative = inhibition, hits mostly inhibitors | actives 1.6% (n = 230,000); active = well fitted inhibition curve with a large enough effect, not every such curve was filed as active; inconclusive = small, poorly fitted or top-dose-only effect, or another doubt; inactive = no such curve, though single readings can be large or run the other way;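 note: 0% = wells with enzyme and -100% = buffer wells without enzyme; nearly all actives have a fitted effect of over 50% in size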
APE1 inh-1 – qHTS Assay for Inhibitors of the Human Apurinic/apyrimidinic Endonuclease 1 (APE1); DNA repair nuclease/redox regulator APEX1 (Homo sapiens), P27695; recombinant APE1, TAMRA/BHQ-2 abasic DNA cleavage fluorescence; Potency, µM (highest dose often 65.8 µM), for inactives: at the highest dose activity change, negative = inhibition, actives largely listed as inhibitors; actives 0.35% (n = 350,000);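 note: plate controls were vehicle for no effect and reference inhibitor for full effect; nearly all actives have a fitted effect of over 55% in size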
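APE1 at 0.75 nM preincubated 15 min at room temperature with compound. Reaction then started with 50 nM double-stranded THF-abasic substrate labelled with TAMRA/BHQ-2, and 525/598 nm fluorescence read kinetically. Activity taken as third-minus-first read difference, normalized to DMSO and NSC13755 controls.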
TDP1 block – qHTS Assay for Inhibitors of Tyrosyl-DNA Phosphodiesterase (TDP1). Potency, µM (highest dose often 130 µM), inactives show at the highest dose activity change, negative = inhibition, actives largely listed as inhibitors. actives 0.28% (n = 350,000). Tyrosyl-DNA phosphodiesterase 1 (Homo sapiens), Q9NUW8. recombinant TDP1, AlphaScreen DNA substrate cleavage; note: nearly all actives have a fitted effect of over 40% in size
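Here, a 5' biotin and 3' phosphotyrosine-FITC DNA oligonucleotide reports Tdp1 activity: intact substrate bridges AlphaScreen beads, while cleavage leaves a 3' phosphate and drops signal. All incubations at room temperature.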
BLM inh-1 – qHTS Assay for Inhibitors of Bloom's syndrome helicase (BLM). RecQ-like DNA helicase BLM (Homo sapiens), P54132. recombinant BLM DNA unwinding, fluorescence dequenching. Potency, µM (series often up to 56.1 µM), without a hit: at the top dose activity change, negative = inhibition, hits mostly inhibitors. actives 0.2% (n = 350,000);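 note: plate controls were vehicle for no effect and no enzyme for full effect; nearly all actives have a fitted effect of over 35% in size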
L3MBTL1 block – qHTS Assay for the Inhibitors of L3MBTL1; Lethal(3)malignant brain tumor-like protein 1 (Homo sapiens), Q9Y468; AlphaScreen L3MBTL1–H3K9me1 peptide binding; Potency, µM (doses to about 57.1 µM), for the others: at the top dose activity, negative = inhibition, usual class: inhibitors; actives 0.66% (n = 230,000); note: nearly all actives have a fitted effect of over 60% in size
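L3MBTL1 50 nM + b-AHA-H3(1-15)K9me1 75 nM, 30 min RT; compound added, 30 min RT; streptavidin donor/Ni-chelate acceptor beads 10 ug/mL each final, 30 min RT dark; AlphaScreen read.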
APE1 dye cs – Counterscreen for APE1 Inhibitors: Fluorescent Dye Displacement Assay | Potency, µM (series often up to 28.5 µM), without a hit: at the highest dose activity change, negative = inhibition, usual class: inhibitors | shares compounds with APE1 inh-1 | actives 7% (n = 480) | DNA fluorescent dye displacement counterscreen, fluorescence;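 note: loss of thiazole orange fluorescence as the dye is displaced from duplex DNA; 0% = ThO with dsDNA and no compound and -100% = ThO without dsDNA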
Endo IV inh – Counterscreen for APE1 Inhibitors: qHTS Assay for Inhibitors of Endonuclease IV; shares compounds with APE1 inh-1; E. coli Endo IV, fluorogenic AP-site DNA cleavage; Potency, µM (doses to about 27.1 µM), for inactives: at the highest dose activity change, negative = inhibition, hits mostly inhibitors; actives 4% (n = 560);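 note: plate controls were uninhibited enzyme wells for no effect and no enzyme buffer wells for full effect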
APE1 inh-2 – Confirmation qHTS Assay for Inhibitors of the Human Apurinic/apyrimidinic Endonuclease 1 (APE1); AID 2572, 2010; Potency, µM (series often up to 57.1 µM), for the others: top-dose activity change, negative = inhibition, usual class: inhibitors; actives 44% (n = 750); shares compounds with APE1 inh-1; purified APE1, fluorogenic abasic-site DNA cleavage; note: nearly all actives have a fitted effect of over 30% in size
APE1 FP inh – qHTS FP-Based Assay for Inhibitors of the Human Apurinic/apyrimidinic Endonuclease 1 (APE1). shares compounds with APE1 inh-1. APE1 binding to TAMRA-labelled double-stranded DNA, fluorescence polarization displacement. Potency, µM (top dose mostly 28.5 µM), for inactives: top-dose activity, negative = inhibition, hits mostly inhibitors. actives 7% (n = 480)
BLM inh-2 – qHTS Confirmation Assay for Inhibitors of Bloom's syndrome helicase (BLM). shares compounds with BLM inh-1. actives 40% (n = 220). Potency, µM, for inactives: max response, negative = inhibition, usual class: inhibitors. BLM DNA unwinding, fluorescence quenching, biochemical;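 note: strand separation dequenches TAMRA so unwinding raises red fluorescence; series mostly up to about 69 µM; nearly all actives have a fitted effect of over 45% in size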
RECQ1 inh conf – Confirmation qHTS Assay for Inhibitors of RecQ-Like Dna Helicase 1 (RECQ1); Potency, µM (doses to about 229 µM), without a hit: at the top dose activity change, negative = inhibition, most hits filed as inhibitors; actives 28% (n = 610); RECQ1 helicase DNA unwinding, fluorescence; shares compounds with RECQ1 inh-1; note: nearly all actives have a fitted effect of over 45% in size
ADP FP counter – Counterscreen for RECQ1 Inhibitors: ADP Fluorescence Polarization Displacement Assay. shares compounds with RECQ1 inh-1. ADP fluorescence polarization displacement counterscreen. Potency, µM (doses to about 228 µM), for inactives: at the top dose activity change, negative = inhibition, usual class: inhibitors. actives 27% (n = 530). AID 2711, 2010; note: nearly all actives have a fitted effect of over 45% in size
RECQ1 inh-2 – Confirmation qHTS Assay for Inhibitors of RecQ-Like Dna Helicase 1 (RECQ1) - Round 2 Cherry Picks; recombinant RECQ1 DNA unwinding, red fluorescence; shares compounds with RECQ1 inh-1; actives 15% (n = 1,100); Potency, µM (doses to about 119 µM), inactives show at the top dose activity, negative = inhibition, hits mostly inhibitors; note: nearly all actives have a fitted effect of over 50% in size
An asterisk follows results filed as active; u = inconclusive; x = no result given; [ ] = another dose, or the depositor's remark. Only a selection was taken, and hits are over-represented in it overall. Unless noted, calls come from the whole dose curve; as a rule, active = well fitted curve in the direction sought with a large enough effect; inconclusive = small, poorly fitted or top-dose-only effect, or another doubt; inactive = no such curve, though single readings can be large; an effect the other way counts as inactive or inconclusive. Unless noted, % is set by controls: 0 for no effect and ±100 for the full control effect; potency is the fitted concentration of half-maximal effect.

SMILES	RECQ1 inh-1	KDM4E inh	APE1 inh-1	TDP1 block	BLM inh-1	L3MBTL1 block	APE1 inh-2	RECQ1 inh conf	ADP FP counter	others
Cc1ccc(-n2nnnc2CNC(=O)c2ccccc2F)cc1C	x	x	x	8%	-3%	x	x	x	x
COc1c(C(CC(C)C)OC(C)=O)ccc2c1C(=O)OCc1cc(C)cc(O)c1O2 (stereo not given)	u	-3%	-6%	x	-20%	x	x	x	x	RECQ1 inh-2=-13%
CC(C)(O)C#Cc1ccc(CN2CCCC(CO)(Cc3cccc(Cl)c3)C2)cc1 (stereo not given)	u	-12%	-2%	1%	-7%	-2%	x	x	x	RECQ1 inh-2=-26%
COc1cc(O)c2c(c1)oc(=O)c1c3cc(O)c(O)cc3oc21	2.5µM*	x	1.8µM*	x	13µM*	x	4.5µM*	14µM*	45µM*	APE1 dye cs=8.9µM*;Endo IV inh=87%[57.1 µM];APE1 FP inh=1%[57.1 µM];RECQ1 inh-2=2.2µM*
Nc1cc2nc[nH]c2cc1N	1.8µM*	u	-7%	79µM*	u	-13%	u	8%[114 µM]	u

Assay outcomes (PubChem)
